Source: PubChem (Johns Hopkins Ion Channel Center)
Shown are actives, neighbours in structure and some others; about 2.3% of the full set was active somewhere.
TMEM16A inh: inhibitors of mouse TMEM16A calcium-activated chloride channel. HEK293 TMEM16A/YFP iodide influx fluorescence, ionomycin. normalized B-score (activity score, 25-100; higher = stronger inhibition) at 10 µM. 310,000 compounds, 1.2% hits;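 active means ratio plate-corrected score three or more library SD toward inhibition, starting fluorescence score within five deviations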;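 further: score derived from kinetic fluorescence span divided by baseline fluorescence per well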
TMEM16A act: activators or potentiators of mouse TMEM16A chloride channel | 340,000 compounds, 0.3% hits | B-score at 10 µM | HEK293 TMEM16A/YFP-H148Q/I152L, iodide quench fluorescence; stronger effect = lower value;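 active means fluorescence-ratio B-score plate-corrected deviation score at least 3 library SD below zero, with starting fluorescence score within 5 deviations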;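 further: channel opened by trigger with iodide after compound preincubation; score built on the fluorescence ratio of max minus min over baseline; more negative score means more quench and so TMEM16A activation or potentiation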
CHT PAM: allosteric activators of human choline transporter CHT; CHT-expressing cells, membrane potential dye, choline EC20; stronger effect = higher value; LV-AA mutant CHT in HEK293 cells; B-score at 10 µM; 310,000 compounds, 0.49% hits;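 active means initial fluorescence not abnormally high and integrated response B-score, plate-corrected, over 3 SD above library mean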
Target sequence (Q9GZV3 whole entry, looked up): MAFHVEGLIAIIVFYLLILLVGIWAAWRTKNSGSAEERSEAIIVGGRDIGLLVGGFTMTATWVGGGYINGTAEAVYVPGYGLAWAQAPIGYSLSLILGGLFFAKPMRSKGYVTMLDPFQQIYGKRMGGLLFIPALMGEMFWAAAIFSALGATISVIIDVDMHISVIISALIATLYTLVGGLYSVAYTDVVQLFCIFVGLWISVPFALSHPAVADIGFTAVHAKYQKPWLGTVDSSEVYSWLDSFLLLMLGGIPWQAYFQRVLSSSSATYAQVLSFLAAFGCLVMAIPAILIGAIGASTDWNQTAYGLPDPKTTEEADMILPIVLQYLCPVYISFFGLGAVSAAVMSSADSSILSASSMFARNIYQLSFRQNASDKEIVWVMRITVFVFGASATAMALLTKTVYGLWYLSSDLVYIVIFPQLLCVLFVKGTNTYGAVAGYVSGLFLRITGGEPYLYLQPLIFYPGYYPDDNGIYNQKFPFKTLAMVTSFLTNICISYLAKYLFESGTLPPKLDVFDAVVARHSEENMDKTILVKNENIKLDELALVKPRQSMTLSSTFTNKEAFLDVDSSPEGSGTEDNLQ
CHT inh: inhibits the human high affinity choline transporter | CHT-expressing cells, membrane potential dye, choline response; stronger effect = lower value | AID 488975 | Q9GZV3 | 310,000 compounds, 0.86% hits | B-score at 10 µM;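 active means B-score over 3 SD under the library average, and starting fluorescence ratio not unusually high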;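 further: choline stimulus applied at its EC90 after an EC20 pre-addition; B-score computed on integrated fluorescence ratio after choline addition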
CHT activ conf: confirmation of human choline transporter (CHT) activators | shares compounds with CHT PAM | CHT-expressing cells, membrane potential dye fluorescence (FDSS); % of choline EC20–EC90 response window; HEK293 expressing CHT LV-AA mutant; choline added at its EC20 | activation, % at 10 µM | 2,500 compounds, 91% hits | AID 504833;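 active means primary screen active, with duplicate mean activation above negative control mean plus 3 SD, cut at about 11% in these data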
HEK293 MP dye: CHT activator counter-screen hit in parental HEK293 cells; shares compounds with CHT PAM; membrane potential dye fluorescence (FDSS); measured after EC20 choline addition; ratio readout change at 10 µM, hits read low; 2,500 compounds, 62% hits; AID 623908;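 active means duplicate-averaged ratio beyond 3 SD from buffer wells, up or down, though filed actives are nearly all decreases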
An asterisk follows results filed as active; i = inactive; / = not tested or not shown.

SMILES | TMEM16A inh | TMEM16A act | CHT PAM | CHT inh | CHT activ conf | HEK293 MP dye
Cc1cccc(COCC(Cc2ccccc2)N2CCN(C(=O)c3ccc(C(F)(F)F)cc3)CCC2=O)c1 (stereo unspecified) | i | i | i | i | 35* | i
COCC1CCN(Cc2cn[nH]c2-c2ccc(OC)cc2F)C1 (stereo unspecified) | i | i | i | i | 21* | i
C=CCSCC1Nc2cc(Cl)c(S(N)(=O)=O)cc2S(=O)(=O)N1 (stereo unspecified) | i | i | i | i | / | /
COCCNc1nc(SC)nc2sc3c(c12)CCN(C)C3 | i | i | 7.1* | i | 38* | -44*
CC1CCN(C(=O)COC(=O)c2ccc(Cl)nc2)CC1 | / | i | / | / | / | /
CN1CCN(c2ccc(Cl)cc2NC(=O)C2COc3ccccc3O2)CC1 (stereo unspecified) | i | i | i | i | 0 | i
S=C(NCCc1ccccc1)Nc1ccc(Cl)cc1 | i | i | i | i | / | /
CCN(CC)CCNc1ccc(CO)c2sc3ccccc3c(=O)c12 | i | i | 6.4* | i | 44* | -49*
COc1c(Cl)cc(Cl)cc1/C=C/C(=O)c1ccc(NC(=O)c2cccs2)cc1 | i | i | i | i | / | /
Cc1cc(C)n2c(Nc3ccc4c(c3)OCCO4)c(-c3ccccc3)nc2n1 | i | i | 11* | i | 14* | -34*
Cc1nc(N2CCCCC2)sc1C(=O)c1ccc(Cl)c([N+](=O)[O-])c1 | i | / | i | i | / | /
c1ccc(N2CCN(c3ccccc3)C2c2cccnc2)cc1 | i | i | i | i | / | /
O=[N+]([O-])c1ccc(C[n+]2cc(-c3ccc(Cl)c(Cl)c3)n3c2CCCCC3)cc1 | i | i | i | i | 34* | -33*
COc1ccccc1C(=O)NCCC(=O)NCc1cccs1 | i | i | i | i | / | /
Cc1cccc2cc(CN(C(=O)c3cnccn3)C3CCCCC3)c(Cl)nc12 | i | i | i | i | / | /
CCCN(CC(=O)Nc1ccccc1C)C(=O)c1ccc(Cl)c(S(=O)(=O)N2CCCC2)c1 | i | i | i | i | / | /
CCN(CC)C(=O)CSc1nc2ccc(NC(=O)CSc3nnc(N)s3)cc2s1 | i | i | i | i | / | /
Cc1c(Br)c([N+](=O)[O-])nn1CC(=O)Nc1ccc(C(N)=O)cc1 | i | i | i | i | / | /
CCN(CC)CCn1c2ccc(F)cc2c2nc(C)sc21 | i | i | i | i | 27* | -63*
COc1ccccc1-n1cnc2cc(NCc3cccs3)ccc21 | i | i | 7* | i | 59* | i
COc1ccc(NC(=O)CCOc2ccc(C)cc2)cc1S(=O)(=O)N1CCCCC1 | / | i | / | / | / | /
CCCOc1c(OC)cccc1C1CC(=O)Nc2cc3c(cc21)OCCO3 (stereo unspecified) | i | i | i | i | 10 | i
O=C(Nc1ccncc1)Nc1ccccn1 | i | i | i | i | 50* | -45*
O=c1[nH]cc(N=Cc2cc([N+](=O)[O-])ccc2O)c(=O)[nH]1 | i | / | i | i | / | /
CCN1CCc2c(sc(N)c2C#N)C1 | i | i | i | i | 37* | -39*
SMILES | TMEM16A inh | TMEM16A act | CHT PAM | CHT inh | CHT activ conf | HEK293 MP dye
Cc1ccc(NS(=O)(=O)c2ccc(-c3cnc(C4CC4)o3)cc2)c(C)c1 | i | i | i | i | / | /
CCN(CC)CCNC(=O)c1cn(CC)c2ccc(S(=O)(=O)N(C)C)cc2c1=O | i | i | i | i | / | /
Cc1cc2nc(C)n(CCCN)c2cc1C | i | i | 8.4* | i | 69* | -73*
CCC(C)NC(=O)c1cn(CC)c2cc(N3CCN(C)CC3)c(F)cc2c1=O (stereo unspecified) | i | i | i | i | / | /
CCOc1ccccc1C(=O)NC(C(=O)Nc1cccc(S(N)(=O)=O)c1)C(C)C (stereo unspecified) | i | i | i | i | / | /
COc1ccc(-n2c(=S)[nH]c3cc(C(=O)NCc4ccco4)ccc3c2=O)cc1OC | i | i | i | i | / | /
CCCOc1ccc(Oc2ccc(S(=O)(=O)N3CCN(C)CC3)cn2)cc1 | i | i | i | i | / | /
Cc1cc(NCCOCCO)n2c(nc3ccccc32)c1C#N | i | i | i | i | 51* | -59*
COc1ccccc1-c1nnc2n1N=C(c1ccc(O)c(O)c1)CS2 | i | i | i | i | / | /
COc1ccc(-c2cc(C(=O)NNC(=O)c3csc(N4CCOCC4)n3)c3ccccc3n2)cc1OC | i | i | 7.3* | i | 11* | i
COC(=O)CSc1nc(C)cc(Oc2ccccc2)n1 | i | i | i | i | / | /
CCCCNC(=O)N1CCN(c2ccnc3cc(Cl)ccc23)CC1 | i | i | i | i | 58* | -61*
Cc1ccc(SC(CC(=O)c2ccc(F)cc2)C(=O)O)cc1 (stereo unspecified) | i | i | i | i | / | /
COC(=O)CCC(=O)Nc1sc2c(c1C#N)CCCC2 | i | i | 9.2* | i | 25* | i
OCC[C@@H]1C[C@@H](O)[C@H](O)[C@]2(CCc3ccccc3O2)O1 | i | i | i | i | / | /
O=C(NC1CCSc2ccccc21)c1ccc([N+](=O)[O-])cc1 (stereo unspecified) | i | i | i | i | / | /
CCNc1nc(NCC)n2c(SCC(=O)c3ccc(C(C)C)cc3)nnc2n1 | i | i | i | i | / | /
COc1cccc(CN(C)C(=O)c2ccc(COc3ccc(Cl)cc3)cc2)c1OC | i | i | i | i | / | /
N/C(COc1cccc(C(F)(F)F)c1)=N\NC(=O)c1cccnc1Oc1ccccc1 | i | i | i | i | / | /
CCOc1ccc(OCC)c(NC(=O)C2CCN(c3cnccn3)CC2)c1 | i | i | i | i | / | /
Cc1cc(C)nc(/N=C(\N)Nc2ccc(S(=O)(=O)Nc3nccc(C)n3)cc2)n1 | i | i | 7.2* | i | 58* | -56*
CCn1c2c(c(=N)c3c1CCC3)CCCC2 | i | i | 9.3* | i | 68* | -65*
CC1(C)Cc2c(sc3c2C(=O)N(c2ccccc2)C2=NCCN23)CS1 | i | i | i | i | / | /
O=C(/C=C(\O)c1ccccc1)C(=O)NNC(=O)c1ccccc1[N+](=O)[O-] | i | i | i | i | / | /
